MEX-5 binding: C. elegans MEX-5 TCR-2 RNA binding activity | AID 1832 | MEX-5/FITC-TCR2 RNA binding, fluorescence polarization; hits give low values | activity score (negative = inhibition of binding), % at 10 µM | actives 0.38% (n = 300,000) | Q9XUB2;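 active = inhibition past about -25% in most replicates, and total fluorescence under double the plate's negative control median, limit read from the data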;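 note: 0% = DMSO and -100% = 5 µM competing unlabeled TCR2 RNA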
Target sequence (Q9XUB2 whole entry, looked up): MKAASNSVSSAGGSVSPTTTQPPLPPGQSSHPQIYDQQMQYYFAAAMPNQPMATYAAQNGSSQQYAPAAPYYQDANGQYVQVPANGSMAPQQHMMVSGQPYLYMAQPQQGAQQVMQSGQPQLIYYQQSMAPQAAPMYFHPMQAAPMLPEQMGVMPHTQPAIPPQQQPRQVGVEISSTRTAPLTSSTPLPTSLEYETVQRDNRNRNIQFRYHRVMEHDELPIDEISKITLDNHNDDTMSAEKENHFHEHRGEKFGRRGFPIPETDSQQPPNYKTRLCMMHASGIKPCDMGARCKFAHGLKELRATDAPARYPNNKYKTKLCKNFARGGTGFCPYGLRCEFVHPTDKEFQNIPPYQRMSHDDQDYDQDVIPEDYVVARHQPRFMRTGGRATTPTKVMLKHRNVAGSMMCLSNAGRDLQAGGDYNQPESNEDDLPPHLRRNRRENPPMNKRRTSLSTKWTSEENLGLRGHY
LANA-H2B inh: blocks KSHV LANA binding to histone H2A/H2B | inhibition, % (no concentration beside the values) | cell-free LANA-H2A/H2B peptide, fluorescence polarization | actives 0.6% (n = 320,000) | AID 2629; in the data active = inhibition mostly above about 10%, no sharp cut-off; inactive = mostly below about 6.7%
MCL1 BIM primary: disrupts human MCL1 binding to BIM-BH3 peptide; GST-MCL1 / FITC-Bim-BH3 fluorescence polarization; inhibition, % at 10.9 µM; actives 0.68% (n = 320,000);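 active = inhibition above the mean inhibition of all tested compounds plus 3 SD, set per campaign, cut at about 40% in these data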;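 note: 0% = DMSO wells and 100% = unlabeled Bim-BH3 peptide control; higher means more loss of mP so more displacement of Bim peptide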
GLD-1 RNA inh: GLD-1-TGE RNA interaction inhibition (C. elegans). Q17339. purified GLD-1 + fluorescein TGE RNA, fluorescence polarization. inhibition, % at 5.96 µM. actives 0.44% (n = 320,000). AID 2280;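 active = percent inhibition above a per-plate cutoff, the plate mean of test compounds plus 3 SD, cut at about 30% in these data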;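 note: 0% = DMSO wells with GLD-1 and probe and 100% = wells lacking GLD-1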
CR mimetic SO: lowers age-related superoxide in aged yeast cells; S. cerevisiae aged cells, superoxide DHE fluorescence; hits give low values; superoxide response (% of plate mean), % at 10 µM; actives 0.18% (n = 330,000);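 active = superoxide response under a set limit, about three screen SD below normal, cut at about 65% in these data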;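 note: yeast aged for seven days with compound at 30 °C before DHE staining; 100% = average MFI of all compound-treated wells on the plate with controls excluded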
Bcl-xL primary: inhibitors of human Bcl-xL. GST-Bcl-xL / FITC-Bim BH3 peptide fluorescence polarization. inhibition, % at 10.9 µM. actives 0.7% (n = 320,000). AID 2129;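 active = inhibition above the mean of all tested compounds plus 3 SD, cutoff set per campaign, cut at about 30% in these data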;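 note: 0% = DMSO wells and 100% = unlabeled Bim-BH3 peptide competitor; inhibitors lower millipolarization by displacing the labeled peptide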
Superoxide pick: confirmation of caloric restriction mimetics inhibiting yeast age-related superoxide; shares compounds with CR mimetic SO; S. cerevisiae aging, superoxide DHE fluorescence; hits give low values; superoxide response (% of plate), % at 10 µM; actives 1% (n = 850); AID 434994;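 active = superoxide signal below 65% of the plate average of sample wells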;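 note: cells aged with compound for 7 days at 30 degrees C before staining; 100% equals mean DHE fluorescence of all compound wells on the plate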
DHE counter: DHE fluorescence interference, counter-screen artifact | shares compounds with CR mimetic SO | S. cerevisiae BY4741, flow cytometry; hits give low values | fluorescence response, % at 10 µM | 850 tested, under 10 active;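 active = fluorescence response below 15%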;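 note: percent of the mean fluorescence averaged over all compound wells on the plate; lower means stronger quenching of DHE signal or ROS scavenging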
* hit, by the source's call; i = inactive; · = no result shown. A selection: hits, their analogues and other compounds. The true share with any hit is near 1.9%.

SMILES	MEX-5 binding	LANA-H2B inh	MCL1 BIM primary	GLD-1 RNA inh	CR mimetic SO	Bcl-xL primary	Superoxide pick	DHE counter
Cc1ccc(C)c(N2CCN(C(=O)c3ccccc3Br)CC2)c1	1	0	-6	8	108	1	101	105
Cc1ccc(S(=O)(=O)N2CCN(C(=O)C3CC3C)CC2)c(C)c1 (stereo unspecified)	2	0	-15	3	94	-4	·	·
COc1cccc(NC(=O)CSc2nnc(-c3cccc(OC(C)C)c3)n2N)c1	1	5	-3	3	90	-11	i	101
O=C(CCn1cnc2ccccc21)N/N=C/c1ccc(O)cc1	-1	-1	-2	4	65*	2	105	89
Cc1nc2ccc(S(=O)(=O)NCC(=O)NCc3ccc(Cl)cc3)cc2s1	0	-8	1	3	92	-3	·	·
CCOC(=O)/C(C#N)=C/c1cc2cc(C)c(C)cc2nc1Cl	-3	4	-11	-9	89	-4	·	·
COC(=O)[C@]1(C)N[C@H](CN(C)C(=O)C2CCCCC2)[C@@H]2C(=O)N(C)C(=O)[C@@H]21	·	·	·	6	115	·	·	·
Cc1ccc(-n2cc(-c3ccccc3)c3c(NN4CCOCC4)ncnc32)cc1	0	5	-19	1	62*	-7	88	101
CCCOC(=O)CSc1nnc(-c2cc(OC)c(OC)c(OC)c2)o1	0	-1	-3	6	92	0	98	112
CCN(CC)Cc1cc(NC2=NS(=O)(=O)c3ccccc32)ccc1OC(=O)c1ccccc1	1	-8	-3	-3	63*	4	103	109
CN(C(=O)C1CCCN1S(=O)(=O)c1ccc(Cl)cc1)c1ccccc1 (stereo unspecified)	·	2	0	1	95	-1	·	·
COc1ccc(C(=O)C2CCCN(C(=O)c3cc(C(C)C)no3)C2)cc1F (stereo unspecified)	-1	-2	10	7	100	4	·	·
CC(=O)NC(Cc1ccc(F)cc1)C(=O)NC1CCN(S(=O)(=O)c2ccccc2)CC1 (stereo unspecified)	3	4	4	3	110	3	·	·
Cc1ccc(C2=CC(c3ccc(C)cc3)n3ncnc3N2)cc1 (stereo unspecified)	-1	-2	20	27	91	19	·	·
CCOC(=O)CSc1nnc(-c2cc(OC)c(OC)c(OC)c2)o1	2	0	-1	0	100	2	94	98
COc1cc2c(cc1OC)C(Cc1ccc(O)c(Oc3ccc(C[C@H]4c5cc(OC)c(OC)cc5CCN4C)cc3)c1)N(C)CC2 (stereo partly specified)	·	-3	·	3	124	·	·	·
COc1ccc(NC(C)=O)cc1NC(=O)CSc1nnc(-c2ccc(F)cc2)n1N	1	0	-13	5	93	-7	111	106
Cc1cccn2c(=O)c3cc(C(=O)NCC4CCCO4)c(=N)n(CC4CCCO4)c3nc12 (stereo unspecified)	-2	1	4	2	112	6	·	·
CCOc1cc(C)c(S(=O)(=O)N2CCCC2)cc1C	-3	2	4	0	65*	5	89	106
Cc1ccc(C)c(N2CCN(C(=O)c3csc(C)c3C)CC2)c1	1	1	10	3	99	5	·	·
O=C(CSc1nc2ccccc2c(=O)n1-c1ccccc1F)NC1CC1	·	-2	·	3	106	·	·	·
O=C(NCc1cccc2ccsc12)c1cccs1	·	-5	0	1	100	1	·	·
CCN(CC)c1nc(Nc2ccc([N+](=O)[O-])cc2)nc(N(CC)CC)n1	2	-2	11	8	97	3	·	·
CC1C(=O)N(Cc2ccccc2F)c2ccccc2N1C(=O)c1c(F)cccc1F (stereo unspecified)	2	-2	3	-1	65*	2	92	99
COc1ccc(S(=O)(=O)N2CCCC2)cc1C(=O)O	3	-3	-5	4	90	-2	88	98
SMILES	MEX-5 binding	LANA-H2B inh	MCL1 BIM primary	GLD-1 RNA inh	CR mimetic SO	Bcl-xL primary	Superoxide pick	DHE counter
CCN(c1ccccc1)S(=O)(=O)c1ccc(C(=O)Nc2nnc(C3CC3)o2)cc1	-1	3	19	6	99	2	97	90
CC(C)(C)c1ccc(/C=C/C(=O)c2ccc(NC3=NCCCS3)cc2)cc1	4	-1	-1	-6	46*	-1	113	122
C/C(=C\C(=O)c1ccccc1)Nc1ccc(O)cc1	-2	-2	18	20	87	16	·	·
COc1ccccc1C(=O)N1CCN(c2cccc(Cl)c2)CC1	1	-1	-7	2	95	-6	80	97
C[C@H](NC(=O)C1CCN(S(=O)(=O)c2ccccc2)CC1)C(=O)NCc1ccco1	-4	3	1	0	103	2	·	·
O=C(c1cccn2c(=O)c3ccccc3nc12)N1CCN(c2ccccn2)CC1	-4	-4	2	5	76	1	·	·
O=C1CC(=C2c3ccccc3-c3ccccc32)C(=O)N1CCCCN1CCN(c2ccccc2)CC1	2	-3	8	0	15*	-1	97	94
O=C(Nc1ccc(Cl)cc1)[C@@H]1[C@@H]2C(=O)N(c3ccc(Cl)cc3)C(=O)[C@@H]2[C@H]2C=CC=NN21	1	4	7	8	64*	9	99	93
O=C(Cn1cnc2ccccc21)N/N=C/c1ccccn1	2	-1	5	10	21*	2	101	111
Cc1[nH]c2ccccc2c1N=Nc1ccccc1F	0	7	-6	9	65*	1	91	98
Cc1ccc2c(c1)C=CC(C)(C)S2=O (stereo unspecified)	0	2	2	5	64*	0	97	112
COc1cc(NC(=O)CSc2ccc(-c3ccccn3)nn2)cc(OC)c1	2	1	2	3	101	-1	102	124
O=C(O)C1CCCN1S(=O)(=O)c1ccc(F)cc1 (stereo unspecified)	-1	14	0	5	104	2	96	91
CC(=O)Nc1cccc(Cl)c1C(=O)O	0	0	2	-1	91	6	·	·
CC(C)NC(=O)c1ccc(NC(=O)CC2SC(N3CCCCC3)=NC2=O)cc1 (stereo unspecified)	·	-4	6	2	82	2	·	·
O=C(C1CCCCC1)N1CCc2[nH]c3ccc(F)cc3c2C1	0	1	0	2	94	3	·	·
COc1ccc(-n2nnnc2CNC(=O)c2ccc(S(=O)(=O)N3CCOCC3)cc2)cc1	1	-9	0	1	60*	-3	107	114
CC(C)(C)OC(=O)N1CC=C2C(C#N)=C(N)C(C#N)(C#N)C(c3cccs3)C2C1 (stereo unspecified)	-24	5	18	29	94	22	·	·
CC1(c2ccccc2)NC(=O)N(CC(=O)NCC2CCCO2)C1=O (stereo unspecified)	·	6	0	8	85	0	·	·

Assay outcomes deposited in PubChem BioAssay by several laboratories.
